Screens deposited in PubChem by National Center for Advancing Translational Sciences (NCATS).
Rows were chosen to be rich in hits. Some 19% of all compounds tested hit in one or more screens of this group.
SW480 rereplic: A quantitative high throughput screen for small molecules that induce DNA re-replication in SW480 colon adenocarcinoma cells; SW480 DNA re-replication, Hoechst DNA content imaging, 48 h; Potency, µM (series often up to 46.1 µM), usual class: activators; 340,000 tested, 1.8% active; AID 624297, 2012; also: nearly all actives have a fitted effect of over 55% in size
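First, 250 cells per well were seeded. Next, compound or vehicle (23 nL) was pinned in, plates sat 48 hr at 37 C. Finally Hoechst was added for 40 min before fluorescence scanning.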
MCF10A rereplic: A quantitative high throughput screen for small molecules that induce DNA re-replication in MCF 10a normal breast cells. 350,000 tested, 2.9% active. Potency, µM (doses to about 46.1 µM), most hits filed as activators. MCF 10A DNA re-replication, Hoechst nuclear intensity, 48 h; also: nearly all actives have a fitted effect of over 50% in size
DT40 TDP1 no CPT: qHTS for Inhibitors of human tyrosyl-DNA phosphodiesterase 1 (TDP1): qHTS in cells in absence of CPT; AID 686978, 2013; 420,000 tested, 15% active; Potency, µM (titrated, usually from 46.2 µM), usual class: inhibitors; DT40 Tdp1-/- hTDP1 cells, no CPT, ATP luminescence, 48 h; also: nearly all actives have a fitted effect of over 55% in size
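Chicken DT40 Tdp1-/- cells stably complemented with human TDP1 were seeded at 400 cells/well with DMSO in place of 20 nM camptothecin. After compound pinning, cells grew at least 48 hr at 37 °C; viability read by CellTiter-Glo luminescence.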
TDP1 cell CPT: qHTS for Inhibitors of human tyrosyl-DNA phosphodiesterase 1 (TDP1): qHTS in cells in presence of CPT; chicken DT40 Tdp1-/-;hTDP1 cells + 20 nM CPT, ATP luminescence, 48 h; AID 686979, 2013; Potency, µM (titrated, usually from 46.2 µM), most hits filed as inhibitors; 420,000 tested, 12% active; also: nearly all actives have a fitted effect of over 55% in size
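Chicken DT40 Tdp1-/- cells stably complemented with human TDP1 were seeded at 400 cells/well in medium containing 20 nM camptothecin, exposed to pin-transferred compounds, and grown at 37 °C for at least 48 hr. Viability was read as ATP luminescence.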
BCR signal inh: qHTS Assay to Find Inhibitors of Chronic Active B-Cell Receptor Signaling; ABC-DLBCL IkBa-CBG/CBR reporter, luminescence ratio, 4 h; Potency, µM (highest dose often 46.1 µM), actives largely listed as inhibitors; 340,000 tested, 0.05% active; active = well fitted inhibition curve with a large enough effect in the signal ratio, with a control signal flat, not every such curve was filed as active; inconclusive = small, poorly fitted or top-dose-only effect, or effect the other way, or a change in a side signal; the % refers to the signal ratio
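Cell line TMD8 (human ABC DLBCL), stably expressing tet-inducible CBG68-IkBa fusion and CBR; IMDM/0.5% FBS; cpd up to 46 uM; dox induction, 4 h, 37C/5% CO2; dual luminescence; green/red ratio; MG132 control.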
IL-1B inflam inh: qHTS for Inhibitors of Inflammasome Signaling: IL-1-beta AlphaLISA Primary Screen. THP-1 LPS/ATP IL-1B secretion, AlphaLISA, 16 h; stronger effect = lower value. activity change, % at 57.5 µM. 360,000 tested, 4.7% active; in the data active = activity change below about -50%; inconclusive = mostly about -30% to -49%
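THP-1 cells pretreated 1 hr with compounds (up to 57.5 uM final), then stimulated with LPS (250 ng/mL final) plus ATP (1.25 mM final); secreted IL-1B measured by AlphaLISA after 16 hr, decreased signal indicating inhibition.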
Numbers stand for hits; - = inactive; ? = inconclusive; . = no result shown; [ ] = another dose, or the depositor's remark. Unless noted, calls follow the shape of the dose curve; as a rule, active = well fitted curve in the direction sought with a large enough effect; inconclusive = small, poorly fitted or top-dose-only effect, or another doubt; inactive = no such curve, though single readings can be large; an effect the other way counts as inactive or inconclusive.

SMILES | SW480 rereplic | MCF10A rereplic | DT40 TDP1 no CPT | TDP1 cell CPT | BCR signal inh | IL-1B inflam inh
Cc1ccc(-c2nn3c(C)nnc3s2)cc1NC(=O)c1ccc(OC(C)C)cc1 | - | - | ? | 13µM | ? | -
CC(=O)N1CC(c2ccccc2)C(c2ccc(Cl)cc2)=N1 (configuration not stated) | - | - | ? | ? | - | -
Cc1cc(-c2ccccc2)c2ccc(NC(=O)C(C)(C)C)nc2n1 | - | - | 15µM | 21µM | - | -
CC(C)NC(=O)c1cc2cc([N+](=O)[O-])ccc2s1 | - | - | 15µM | ? | - | -
COc1cccc(COC(=O)Cc2ccc(S(=O)(=O)N3CCOCC3)s2)c1OC | - | - | - | - | - | -
O=Cc1cc(OCc2ccccc2)ccc1[B-](F)(F)F | - | ? | 2.1µM | 1.3µM | . | -
Cc1ccc(CN2[C@@H](c3ccccc3)COCCS2(=O)=O)cc1 | - | - | ? | ? | - | -
O=C(NNC(=S)NC(=O)c1ccco1)c1ccc(NC(=O)c2ccccc2)cc1 | ? | - | 21µM | 16µM | ? | -
Cc1ccc(COC[C@H](CC(C)C)N2CCN(C(=O)c3cccc(C(F)(F)F)c3)CCC2=O)cc1 | . | . | ? | ? | . | -
COc1ccc(NC(=O)c2cc(C3CCCCN3C(=O)c3cccs3)on2)c(C)c1 (configuration not stated) | . | . | 21µM | 21µM | . | -
COc1ccc(Nc2nc(N)nc(CCl)n2)cc1 | 3.26µM | ? | ? | 23.1µM | ? | -59.8
CC(=O)Nc1ccc(NC(=O)CCS(=O)(=O)c2ccc3c(c2)CC(=O)N3C)cc1 | . | . | - | - | . | .
O=C(c1ccccc1Br)N(Cc1ccccc1)c1ccccc1 | ? | - | 12µM | 21µM | - | -57
COc1ccc(N=Nc2c(N)n[nH]c2N)cc1 | - | - | - | - | ? | -53
COc1ccc(OCc2cccc(C(=O)Nc3ccc(CN4CCCCC4)cc3)c2)cc1 | ? | ? | ? | ? | ? | -
CCCCCCN1C=CC(=C2C(=O)c3ccccc3C2=O)C=C1 | - | - | ? | ? | - | -
CCOC(=O)CCC(NC(=O)c1cncc(O)c1)C(=O)OCC (configuration not stated) | - | - | - | - | - | -
O=C(CN(C(=O)c1csnn1)c1cccc(C(F)(F)F)c1)NC1CCCC1 | - | - | - | - | - | -
NC(=O)c1nnsc1-c1ccco1 | - | - | - | - | . | -
CCCCC1=CC2=CC(=O)C(C)(OC(=O)CC)C(=O)C2=CN1CCc1c[nH]c2ccccc12 (configuration not stated) | - | - | 16.4µM | ? | - | -
O=C(N[C@H]1C/C=C\C[C@H](CC(=O)N(CCO)Cc2ccccc2)C(=O)N[C@@H](c2ccccc2)COC1=O)OCC1c2ccccc2-c2ccccc21 | - | - | 13µM | 7.3µM | - | -
CC(=O)Oc1cccc(N2C(=O)C3C4C=CC(C4)C3C2=O)c1 (configuration not stated) | - | - | - | - | - | -
COCCn1c(N)c(C(=O)Nc2sc3c(c2C(=O)OC)CCCC3)c2nc3ccccc3nc21 | - | - | ? | - | - | -
CC(c1cccs1)N(C(=O)Nc1ccccc1)C1CCCCC1 (configuration not stated) | - | - | 14µM | 16µM | - | -
O=C(COC(=O)c1c2c(nc3ccccc13)/C(=C/c1ccco1)CC2)NC1CCCC1 | 13µM | 7.31µM | ? | 16.4µM | - | -60.8
SMILES | SW480 rereplic | MCF10A rereplic | DT40 TDP1 no CPT | TDP1 cell CPT | BCR signal inh | IL-1B inflam inh
COCc1ccc(C(=O)NC2CCCc3c2cnn3-c2cc(C)cc(C)c2)s1 (configuration not stated) | - | - | 20.6µM | ? | ? | -
COc1ccccc1NC(=O)Nc1nc(C(N)Cc2ccccc2)cs1 (configuration not stated) | . | . | 18µM | 23µM | . | ?
CCc1nc(CN(C)C(=O)C2CCC(=O)N(CCc3cccc(F)c3)C2)no1 (configuration not stated) | - | - | - | - | - | -
O=S(=O)(c1ccc(F)cc1)N1CCCC(c2nc(-c3ccc(F)cc3)no2)C1 (configuration not stated) | - | ? | ? | ? | - | -
COC(=O)c1cccc(-c2ccc(C(c3c(C)[nH][nH]c3=O)c3c(C)[nH][nH]c3=O)o2)c1 | ? | ? | 23µM | 7.3µM | - | -
CCNc1nc(NC#N)nc(SCC(=O)OCC)n1 | - | - | - | - | - | -
CN(C(=O)CN1CCN(c2cc(-c3cccc4oc5ccccc5c34)ncn2)CC1)c1ccccc1 | . | . | ? | ? | . | -
O=C(N/N=C/C=C/c1ccccc1)c1cc2c(ccc3ccccc32)o1 | 12µM | ? | - | - | - | -
